We go through 29 molecules from PubChem BioAssay (NCI).

About 83,000 compounds went through this panel and 20% of them were active in at least one assay; those are over-represented in the sample as a whole.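 Step 1: grow cells in 96-well plates. Step 2: add test compound at a single concentration. Step 3: incubate 48 h. Step 4: record percent growth.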 Values without a mark were called inactive. The source made the active and inactive calls. Rule for the calls: active = growth percent below 10; inactive = the rest.

In this assay the test system is HL-60(TB) leukemia. In words: NCI-60 one-dose screen, 48 h (100 = growth as untreated, 0 = no growth, -100 = all killed). As to conditions: 10 µM unless noted.
For `O=C(NCCCNc1cc(-c2cn(-c3ccccc3)nc2-c2cccc(O)c2)ccn1)Nc1cc(C(F)(F)F)cc(C(F)(F)F)c1`, the growth is 71.9%.
Turning to `COc1cc(/C=C/C(=O)c2cc(OC)c(OC)c(OC)c2)ccc1OCc1ccccc1`, the growth was -9.27% (active).
On to `O=C(c1ccc(Cl)cc1)C1[C@H](c2ccc(Cl)cc2)[C@@H](c2ccccc2)NC12C(=O)Nc1ccc(Br)cc12` (some centres undefined), for which the growth was 22.3%.
Then `Cn1ccnc1C(=O)/C=C/c1ccc(NC(=O)Nc2ccc(F)cc2)cc1`, with 7.58% (active); and `C=C(C)[C@@H]1CC[C@]2(COS(C)(=O)=O)CC[C@]3(C)[C@H](CC[C@@H]4[C@@]5(C)CCCNC(C)(C)[C@@H]5CC[C@]43C)[C@@H]12`, with 34.1%; and `COc1ccc(NC(=O)CSc2nnc(-c3ccc4nc(-c5ccc(OC)c(OC)c5)[nH]c4c3)o2)cc1OC`, with 111%.
On to `COc1cc(OC)c(C2SCC(=O)N2Nc2ncnc3ccccc23)cc1OC` (centres undefined), for which the growth is 103%.
Then `O=C(CSc1nc2sc3c(c2c(=O)n1-c1ccc(Cl)cc1)CCCC3)N/N=C/c1ccc(F)cc1`, with 97.9%; and `O=C(CSc1nc2sc3c(c2c(=O)n1-c1ccc(Cl)cc1)CCCC3)NNC(=O)Nc1ccc(Cl)c(C(F)(F)F)c1`, with 6.38% (active).
To `CN(C)CCCOc1ccc(C(=C(c2ccccc2)C2CCCC2)c2ccc(OCCCN(C)C)cc2)cc1` belongs -57.1% (active); to `COc1cc(-c2nc3sccn3c2-c2ccnc(S(C)(=O)=O)n2)ccc1F`, 93.9%.
Then `NS(=O)(=O)c1ccc(-n2cc(CN3CCNCC3)nn2)cc1`, with 107%.
As for `N#C/C(=C\c1ccc(-c2ccc(Cl)c(Cl)c2)o1)C(=O)Nc1ncc(Cc2ccc(Cl)cc2)s1`, the growth was 51.5%.
As to `O=C1[C@@H]2Cc3c([nH]c4ccccc34)[C@H](c3c(Cl)cccc3Cl)N2C(=O)CN1C1CCN(CC2CCCCC2)CC1`, the growth was -25.1% (active).
Take `O=C(CSc1nnc(-c2cccs2)n1-c1ccccc1)Nc1ccccc1F`: the growth was 66.3%.
To `O=C(/C=C/Nc1ccc(S(=O)(=O)O)cc1)c1ccc(F)cc1` belongs 102%.
For `N#Cc1ccc(C(=O)CSc2nc(Nc3ccc(S(N)(=O)=O)cc3)c3ccccc3n2)cc1`, the growth is 105%.
For `CCN1CCN(c2ccc(NC(=O)Nc3ccc4c(ccn4-c4ccnc(C(=O)NC)c4)c3)cc2C(F)(F)F)CC1`, the growth is 96.6%.
With `NC(=O)c1c(NC(=O)c2ccc(C3CCCCC3)cc2)sc2c1CCC(=O)C2`, the growth was 7.79% (active).
Then `O=C(CSc1nnc(-c2ccc(Cl)cc2)n1-c1ccccc1)Nc1ccc(Br)cc1`, with 81.4%.
Regarding `COc1ccc([C@@H]2c3[nH]c4ccccc4c3C[C@H]3C(=O)N(C4CCN(CC5CCCCC5)CC4)CC(=O)N23)c(OC)c1`, the growth was 47.7%.
Consider `Cc1cc(S(=O)(=O)N(C)C)cc(NCC(=O)NC(=O)NCC(C)C)c1C`, for which the growth was 128%.
To `COc1cc(OC)c(S(=O)(=O)NNC(=O)c2ccncc2)cc1C(=O)/C=C/c1ccc(C)cc1` belongs 51.2%; to `CC(C)(C)c1ccc(C(=O)Nc2sc3c(c2C(N)=O)CC/C(=N\O)C3)cc1`, 4.37% (active).
Then `CN(C)c1ccc(-c2c(NC(C)(C)C)nc3c(OCCc4ccccc4)cccn23)cc1`, with -32.7% (active); and `N#Cc1nc(-c2ccccc2)oc1S(N)(=O)=O`, with 27.1%; and `N#Cc1c(-c2ccc(F)cc2)cc(-c2c[nH]c3ccccc23)nc1-c1c[nH]c2ccccc12`, with 98.9%.
Turning to `N#C/C(=N\Nc1ccc(F)cc1)C(=O)Nc1cc(-c2ccccc2)nn1-c1ccccc1`, the growth is 3.54% (active).
Then `CC(=O)/C(N=Nc1ccc2oc(=O)ccc2c1)=C(\C)O`, with -15.3% (active).
